Screening data from PubChem BioAssay.
Compounds with a hit are over-represented: about 2.5% of the library has one in this group of screens.
Bim-Mcl-1 = inhibitors of Bim-Mcl-1 interaction, human; Q07820; Bead-based flow cytometry, Bim peptide-Mcl-1 binding; inhibition, % at 10 µM; 190,000 tested, 0.1% active; in the data active means inhibition above about 40%;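 further: 0% = no compound tracer wells and 100% = peptide blocker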
Target sequence (Q07820 whole entry, looked up): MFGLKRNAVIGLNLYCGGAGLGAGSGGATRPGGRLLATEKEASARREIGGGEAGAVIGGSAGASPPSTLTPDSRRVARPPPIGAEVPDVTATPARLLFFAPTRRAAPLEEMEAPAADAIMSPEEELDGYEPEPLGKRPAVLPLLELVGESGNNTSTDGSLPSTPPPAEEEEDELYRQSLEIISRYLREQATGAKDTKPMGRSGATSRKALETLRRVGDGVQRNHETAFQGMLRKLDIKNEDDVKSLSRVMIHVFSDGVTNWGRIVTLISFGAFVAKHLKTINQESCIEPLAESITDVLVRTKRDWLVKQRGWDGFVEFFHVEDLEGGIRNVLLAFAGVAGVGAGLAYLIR
MCL1 BIM primary = inhibitors of human MCL1 binding to BIM-BH3 peptide. Q07820. GST-MCL1 / FITC-Bim-BH3 fluorescence polarization. inhibition, % at 10.9 µM. 320,000 tested, 0.68% active. AID 2057;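 active means inhibition above the mean inhibition of all tested compounds plus 3 SD, set per campaign, cut at about 40% in these data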;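 further: 0% = DMSO wells and 100% = unlabeled Bim-BH3 peptide control; higher means more loss of mP so more displacement of Bim peptide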
Mcl1-Noxa inh = disrupts binding of human Mcl-1 to Noxa peptide; inhibition, % at 21.7 µM; TR-FRET Mcl-1/Noxa peptide binding, 2 h; AID 1022; 220,000 tested, 1.5% active; Q07820;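 active means compounds that cut the protein-peptide binding signal by more than 50% relative to plate controls in a single-dose test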;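 further: His-tagged Mcl-1 with rhodamine Noxa BH3 peptide and terbium anti-His antibody; 0% = Mcl-1 plus Noxa peptide wells and 100% = peptide-only wells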
Mcl1-Bid inh = Mcl-1/Bid interaction inhibition; Q07820; TR-FRET Mcl-1/Bid-Dy647 peptide binding, 1536-well; 220,000 tested, 0.97% active; inhibition, % at 21.7 µM;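 active means compounds that cut the binding signal by more than half at the single screening dose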;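 further: His-tagged Mcl-1 with europium anti-His antibody binding Bid BH3 peptide; 0% = Mcl-1 plus peptide wells and 100% = peptide-only wells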
14-3-3 Bad PPI = disrupts binding of bovine 14-3-3 zeta to phospho-Bad peptide; P63103; TR-FRET 14-3-3zeta/Dy647-pBad peptide displacement, 1 h; inhibition, % at 21.7 µM; 220,000 tested, 0.71% active; AID 781;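 active means inhibition above about 70%, limit read from the data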;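 further: 0% = full 14-3-3 plus peptide FRET controls and 100% = background without 14-3-3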
Target sequence (P63103 whole entry, looked up): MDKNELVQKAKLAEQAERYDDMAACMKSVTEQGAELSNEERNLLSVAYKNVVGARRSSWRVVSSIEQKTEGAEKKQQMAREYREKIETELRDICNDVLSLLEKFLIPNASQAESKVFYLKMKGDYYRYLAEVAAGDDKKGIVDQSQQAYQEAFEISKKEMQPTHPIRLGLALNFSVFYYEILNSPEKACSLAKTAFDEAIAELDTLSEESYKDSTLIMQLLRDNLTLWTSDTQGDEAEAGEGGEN
* marks the source's active call; other numbers are inactive results; nt = no result shown; ! = not confirmed by another sample; [ ] = dose if it differs, or a comment.

SMILES	Bim-Mcl-1	MCL1 BIM primary	Mcl1-Noxa inh	Mcl1-Bid inh	14-3-3 Bad PPI
Cc1ccc(/C=C/c2nc3ccccc3s2)s1	-1	-35	10	-9	78*
COc1ccc(N2CCN(C(=O)Cn3nnc(-c4ccc(N(C)C)cc4)n3)CC2)cc1	0	-3	52*	60*	77*
Cc1cccc(Oc2ncnc3onc(C)c23)c1C	-3	8	-11	4	85*[fluorescence artefact?]
Cc1ccc(C)c(NC(=O)CSc2ccc(-c3cccs3)nn2)c1	-3	-1	6	16	12
CCC(=O)N(CC)c1nc(-c2ccc(OC)cc2)cs1	-4	-2	-3	54*	68
O=C(Nc1cccc(F)c1)c1ccc(S(=O)(=O)N2CCCCC2)cc1	nt	0	nt	nt	nt
CCOC(=O)C1=C(CSc2nc3c(cc2C#N)CCC3)OC(N)=C(C#N)C1c1ccccc1 (stereo not given)	0	6	25	-29	-1
Cc1ccc(S(=O)(=O)Nc2nc3ccccc3nc2Nc2cccc(S(=O)(=O)N3CCCC3)c2)cc1	0	35	28	9	2
Cc1ccc(CSCC(=O)NCc2ccco2)cc1	1	-3	-3	-31	89*
C=CCn1c(SCC(=O)Nc2ccccc2OC)nnc1-c1ccccn1	-4	4	-7	-10	79*
N#C/C(=C/c1ccccc1OCc1ccc(F)cc1)c1ccc(C(=O)O)cc1	nt	-19	nt	nt	nt
COc1cccc(-n2c(SCc3ccccn3)nc3c(c2=O)SCC3)c1	-2	5	14	82*	-13
CNC(=O)C(=O)NCC1OCCCN1S(=O)(=O)c1ccc2c(c1)OCCO2 (stereo not given)	nt	6	nt	nt	nt
O=C(COC(=O)CCC(=O)c1ccc(F)cc1)Nc1ccc(F)cc1F	-2	-11	-5	-2	-4
COc1ccc(N2C(=O)/C(=C/c3ccc([N+](=O)[O-])cc3)C=C2c2ccccc2)cc1	-1	0	10	-8	-2
Cc1c(OCC(F)(F)F)ccnc1CS(=O)c1nc2ccccc2[nH]1 (stereo not given)	-10	33	70*!	5	-19
CCN(CC)C(=O)CC(c1ccc(OC)cc1)c1c(O)cc(OC)cc1OC (stereo not given)	nt	0	4	-43	1
CCOC(=O)N1CCN(C(=O)CSc2ccc3nnc(CCNC(=O)c4ccc(OC)cc4)n3n2)CC1	-2	4	2	89*	-4
CN(C)/C=C/C(=O)c1nn(-c2ccc(F)cc2)ccc1=O	nt	-2	-6	-18	-3
Cc1ccccc1OCCn1c(CCNC(=O)C(C)C)nc2ccccc21	-2	-4	-8	-32	4
Cc1cccc(N=C2CSC(=O)N2)c1	-24	6	3	-1	-3
COc1cc(C(=O)Nc2ccc3c(c2)C(=O)c2ccccc2C3=O)cc(OC)c1OC	-2	-4	85*	77*	62
C/C(=N\NC(=O)c1cccc([N+](=O)[O-])c1)c1ccco1	nt	4	-19	-26	3
CN(C)c1ccc(NC(=O)/C=C/c2ccccc2Cl)cc1	-3	14	77*	-17	-5
C=C(C)C(=O)Nc1cccc(C2=NOC3(C2)C[C@@H](C(N)=O)N(C(=O)CCCCC)C3)c1 (stereo not given in full)	nt	5	69*	-100	43
SMILES	Bim-Mcl-1	MCL1 BIM primary	Mcl1-Noxa inh	Mcl1-Bid inh	14-3-3 Bad PPI
COc1ccccc1C1NC=C([N+](=O)[O-])C=C1[N+](=O)[O-] (stereo not given)	-7	3	77*	-1	22
CN(C)C(=O)c1cc(C(=O)c2ccccc2Cl)c[nH]1	2	2	13	-8	0
O=C(N/N=C/c1cccnc1)c1cc2c(ccc3ccccc32)o1	0	-109	49	55*	70
O=C(Nc1ccc2oc(=O)ccc2c1)c1ccc(-c2cccc(Cl)c2)o1	nt	-11	21	66*	92*
CCOC(=O)c1c(CSC(=N)N)n(-c2ccc(Br)cc2)c2cc(Br)c(OC(C)=O)cc12	7	nt	65*	0	96*[fluorescence artefact?]
CCCc1cc(=O)[nH]c(SCC(=O)c2c(C)[nH]c3ccccc23)n1	nt	-2	11	76*	-3
O=C(COC(=O)c1ccc[nH]c1=O)NC1CCCCCCC1	-3	-4	14	7	-1
CCOC(=O)N1CCN(Cc2cn3ccccc3n2)CC1	-6	2	8	56*	62
COc1ccc(OC)c(Nc2ncnc3sc(-c4ccccc4)cc23)c1	-4	7	7	-4	80*[fluorescence artefact?]
CCOC(=O)N1CCN(c2cc(NCCC(=O)O)c3c4c(onc24)-c2ccccc2C3=O)CC1	27	33	73*	-26	-11
OCC1CCCN(c2nc(CN3CCCCC3)nc3scc(-c4ccccc4)c23)C1 (stereo not given)	-2	10	1	97*	5
CSc1ccccc1C(=O)C1CCCN(S(=O)(=O)N(C)C)C1 (stereo not given)	0	0	8	-19	0
Cc1c(NS(=O)(=O)c2cc(NC(=O)CCN3CCCC(C)C3)ccc2Cl)c(=O)n(-c2ccccc2)n1C (stereo not given)	0	14	78*	-22	-7
Oc1ccc(NC(=S)N=Nc2c(O)[nH]c3ccc(Br)cc23)cc1	3	nt	57*	-22	-24
C/C(=N\Nc1ccc(C(=O)c2c(C)cc3ccccn23)cc1[N+](=O)[O-])c1ccc(O)cc1	nt	9	-18	-23	7
COc1ccc(Cl)cc1S(=O)(=O)n1nnc2ccccc21	3	11	22	-6	46
O=C(COC(=O)C1CC2CCCC(C1)C2=O)NNC(=O)c1ccccc1Br (stereo not given)	nt	0	nt	nt	nt
COc1ccc(-n2c(Cc3cccn3C)nnc2SCC(=O)NCc2ccccc2Cl)cc1	-1	3	-6	65*	5
Nc1cccnc1Sc1cc(Cl)c(Cl)cc1Cl	-3	0	88*	20	1
COc1cc(/C=N/NC(=O)c2ccoc2C)cc(OC)c1O	-4	1	57*	-63	-8
C(=N\N1CCN(Cc2cccc3ccccc23)CC1)/c1cccnc1	0	-6	-9	58*	2
COC(=O)CSc1cc(C(F)(F)F)nc(-c2ccccn2)n1	1	8	1	-1	-6
CCc1cc2cc3c(cc2nc1SCC(=O)Nc1nnc(C)s1)OCCO3	-1	-6	-84	-9	-1
O=C1/C(=C\c2ccco2)SC(=S)N1c1ccc(O)cc1	-5	27	4	-11	2
O=C(O)c1ccc(/C=N/N2CCN(Cc3cccc4ccccc34)CC2)cc1	1	-9	4	-26	94*
COc1cccc2sc(/N=C/N(C)C)nc12	nt	6	26	56*	14
COc1ccc(NC(=O)/C(C#N)=C/c2ccc(Br)o2)cc1	0	25	58*	-31	3
O=c1cc(-c2ccc([N+](=O)[O-])cc2)nc2cc(-c3ccc(F)cc3)[nH]n12	0	7	65*	-46	1
O=C1CC(C(=O)N2CCN(c3ccc(F)cc3)CC2)CN1CCc1ccccc1 (stereo not given)	1	4	7	-24	-1
CCOc1ccc(C(=O)C[n+]2cccc3cc(C)ccc32)cc1	nt	45*	nt	nt	nt
